Results as given in PubChem BioAssay (NCATS).
Records with an inconclusive call do not appear. The source made the active and inactive calls. Unless noted, calls come from the whole dose curve.

Assay: Validation screen for inhibitors of Lassa infection (AID 463096); note: potency is the fitted concentration of half-maximal effect; for activity change, negative = inhibition: % is set by controls: 0 for no effect and ±100 for the full control effect
Conditions: Lassa virus infection, cell-based; series mostly up to 46.1 µM; activity change, negative = inhibition: at the top concentration

| SMILES | activity change, negative = inhibition | Potency |
| --- | --- | --- |
| NC(=S)NCCCC(N)C(=O)O (stereo unspecified) | 3.27% (inactive) |  |
| Nc1ncnc2c1nc(Sc1ccc(Cl)cc1)n2[C@H]1O[C@@H]2COP(=O)(O)O[C@H]2[C@@H]1O | -14.1% (inactive) |  |
| CC(=O)O[C@]1(C(C)=O)CC[C@H]2C3C=C(Cl)C4=CC(=O)[C@@H]5C[C@H]5[C@]4(C)C3CC[C@@]21C (stereo partly specified) | -27% (inactive) |  |
| CC(C)(C)NCC(O)COc1nsnc1N1CCOCC1 (stereo unspecified) | 18.2% (inactive) |  |
| CCCCCCCCCCCCCCC/C=C/[C@@H](O)[C@H](NC(=O)CCCCCCCCCCCCC)OC (tested in a mixture with another compound) | 7.83% (inactive) |  |
| Nc1ccn([C@@H]2O[C@H](CO)[C@@H](O)[C@@H]2O)c(=O)n1 | -16.4% (inactive) |  |
| CNC(=O)[C@H]1O[C@@H](n2cnc3c(N)ncnc32)[C@H](O)[C@H]1O | -14% (inactive) |  |
| NC(=S)c1ccc[n+]([C@@H]2O[C@@H](COP(=O)([O-])OP(=O)(O)OC[C@H]3O[C@@H](n4cnc5c(N)ncnc54)[C@H](OP(=O)(O)O)[C@H]3O)C(O)C2O)c1 (stereo partly specified) | 7.85% (inactive) |  |
| CSc1nc(N)c2ncn([C@@H]3O[C@H](COP(=O)(O)OP(=O)(O)O)[C@H](O)[C@H]3O)c2n1 | -5.7% (inactive) |  |
| CSc1nc(N)c2ncn([C@@H]3O[C@H](COP(=O)(O)OP(=O)(O)OP(=O)(O)O)[C@H](O)[C@H]3O)c2n1 | -5.1% (inactive) |  |
| Nc1ncnc2c1ncn2[C@@H]1O[C@H](COP(=O)(O)OP(=O)(O)OP(=O)(O)OP(=O)(O)OC[C@@H]2O[C@H](n3cnc4c(N)ncnc43)[C@@H](O)[C@@H]2O)[C@H](O)[C@H]1O | 22.1% (inactive) |  |
| CC#C[C@]1(O)CC[C@H]2C3CCC4=CC(=O)CCC4=C3[C@@H](c3ccc(N(C)C)cc3)C[C@@]21C (stereo partly specified) | -33.2% (inactive) |  |
| CN1C(=O)CCC1c1cccnc1 (stereo unspecified) | 1.28% (inactive) |  |
| OC[C@H]1O[C@@H](n2cnc3c(N[C@H]4CC5CCC4C5)ncnc32)[C@H](O)[C@@H]1O (stereo partly specified) | 8.36% (inactive) |  |
| CN=C(N)NCCCC(N)C(=O)O (stereo unspecified) | -11.1% (inactive) |  |
| N#CC(Cc1ccc(O)c(O)c1)C(=O)N1CCc2ccccc21 (stereo unspecified) | -21% (inactive) |  |
| O=C1C(SCCO)=C(SCCO)C(=O)c2ccccc21 |  | 5.01 µM (active) |
| [N-]=[N+]=Nc1ccc(C(=O)CSC[C@H](NC(=O)CC[C@H](N)C(=O)O)C(=O)NCC(=O)O)cc1 | -15.9% (inactive) |  |
| C#C[C@]1(O)CC[C@H]2C3CCC4=Cc5oncc5CC4(C)C3CCC21C (stereo partly specified) | -18% (inactive) |  |
| CN1C2CC(OC(=O)C(CO)c3ccccc3)CC1C1OC12 (stereo unspecified) | 17% (inactive) |  |

| SMILES | activity change, negative = inhibition | Potency |
| --- | --- | --- |
| Cc1cn([C@H]2C[C@@H](N=[N+]=[N-])[C@@H](CO)O2)c(=O)[nH]c1=O | 10.9% (inactive) |  |
| C[C@H]1c2cccc(O)c2C(O)=C2C(=O)[C@]3(O)C(O)=C(C(N)=O)C(=O)C(N(C)C)[C@@H]3[C@@H](O)C21 (stereo partly specified) | -4.39% (inactive) |  |
| COc1ccc(CCNC[C@@H](O)c2ccc(O)cc2)cc1OC | -10.8% (inactive) |  |
| CCCCOC(=O)NS(=O)(=O)c1sc(CC(C)C)cc1-c1ccc(Cn2c(CC)nc3c(C)cc(C)nc32)cc1 | -40.4% (inactive) |  |
| CC(=O)SC1CC2=CC(=O)CC[C@]2(C)C2CC[C@@]3(C)[C@@H](CC[C@@]34CCC(=O)O4)C12 (stereo partly specified) | 8.69% (inactive) |  |
| CN(C)CCCO[C@H]1C([C@H](O)CO)O[C@@H]2OC(C)(C)O[C@@H]21 (stereo partly specified) | 47.5% (inactive) |  |
| NCC1OC(O[C@@H]2[C@H](O)[C@@H](OC3C(O)C(N)CC(N)C3OC3OC(CO)C(O)C(O)C3N)O[C@@H]2CO)C(N)C(O)C1O (stereo partly specified) | -13.2% (inactive) |  |
| C[C@@H](Oc1ccc(Oc2cnc3ccc(Cl)cc3n2)cc1)C(=O)O | -16.5% (inactive) |  |
| Nc1ncnc2c1nc(Br)n2C1O[C@H]2COP(=O)(O)O[C@@H]2C1O (stereo partly specified) | -12.4% (inactive) |  |
| CCCCC#Cc1nc(N)c2ncn([C@@H]3O[C@H](C(=O)NCC)[C@@H](O)[C@H]3O)c2n1 | 6.24% (inactive) |  |
| O=C(NCCNCC(O)COc1ccc(O)cc1)N1CCOCC1 (stereo unspecified) | -0.91% (inactive) |  |
| CCCCCCCCCCCCC/C=C/[C@@H](O)[C@@H](N)CO | 1.93% (inactive) |  |
| Nc1ncnc2c1c(-c1ccc(Oc3ccccc3)cc1)cn2C1CCCC1 | -38.4% (inactive) |  |
| CC(O)[C@@H](O)[C@H]1CNc2nc(N)[nH]c(=O)c2N1 (stereo partly specified) | 14.6% (inactive) |  |
| COc1ccccc1CNCCCCCCNCCCCCCCCNCCCCCCNCc1ccccc1OC | -2.01% (inactive) |  |
| C1CCC(N=C(NC23CC4CC(CC(C4)C2)C3)N2CCOCC2)CC1 | -27.4% (inactive) |  |
| CC1(C)C(=O)N(CCN2CCC(C(=O)c3ccc(F)cc3)CC2)c2ccccc21 | -8.72% (inactive) |  |
| Nc1nc2c(nc(Br)n2C2O[C@H]3COP(=O)(O)O[C@@H]3C2O)c(=O)[nH]1 (stereo partly specified) | 8.1% (inactive) |  |
| CNC(=O)[C@H]1O[C@@H](n2cnc3c(NCc4cccc(I)c4)ncnc32)[C@H](O)[C@H]1O | -12.9% (inactive) |  |

Assay: Inducers of the Endoplasmic Reticulum Stress Response (ERSR) in human glioma: Validation (AID 504836; active = well fitted curve in the direction sought with a large enough effect; note: 0% is about no effect)
Conditions: human glioma cells, ER stress response reporter; series mostly up to 38.3 µM; activation: at the top concentration
How it was run: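 ERSR induction read as luciferase luminescence (Bright-Glo, 10 min at room temperature) in stably transfected human U87-MG glioma cells exposed to compounds for 16 h, using GRP78 as sensor.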

| SMILES | activation |
| --- | --- |
| O=C1C(SCCO)=C(SCCO)C(=O)c2ccccc21 | -11.8% (inactive) |
| [N-]=[N+]=Nc1ccc(C(=O)CSC[C@H](NC(=O)CC[C@H](N)C(=O)O)C(=O)NCC(=O)O)cc1 | 0.912% (inactive) |
| CCCCOC(=O)NS(=O)(=O)c1sc(CC(C)C)cc1-c1ccc(Cn2c(CC)nc3c(C)cc(C)nc32)cc1 | 6.38% (inactive) |
| Nc1ncnc2c1c(-c1ccc(Oc3ccccc3)cc1)cn2C1CCCC1 | -3.09% (inactive) |
| COc1ccccc1CNCCCCCCNCCCCCCCCNCCCCCCNCc1ccccc1OC | -4.85% (inactive) |
| C1CCC(N=C(NC23CC4CC(CC(C4)C2)C3)N2CCOCC2)CC1 | 0.37% (inactive) |
| CC1(C)C(=O)N(CCN2CCC(C(=O)c3ccc(F)cc3)CC2)c2ccccc21 | -0.181% (inactive) |
